Screening results (PubChem BioAssay)
The list is not random: actives were taken first. Their share in the collection is about 6.5%.
LASV entry inh: Lassa virus entry inhibition; 300,000 tested, 1.2% active; Potency, µM (highest dose often 37.9 µM), for inactives: at the highest dose activity change, negative = inhibition, actives largely listed as inhibitors; Lassa virus pseudotype entry inhibition, cell reporter; calls by dose curve; tested in HEK293 cells; also: potency is read from the fitted curve at half-maximal effect; nearly all actives have a fitted effect of over 50% in size
Marburg entry inh: blocks Marburg virus binding to or entry into cells | Marburg virus pseudotyped entry inhibition, cell reporter | Potency, µM (top dose mostly 37.8 µM), without a hit: top-dose activity change, negative = inhibition, usual class: inhibitors | 300,000 tested, 1.8% active | AID 540276; calls by dose curve; tested in HEK293 cells; also: potency is read from the fitted curve at half-maximal effect
VACV mCherry inh: inhibitors of vaccinia virus infection (mCherry reporter signal). Vaccinia virus mCherry reporter infection, fluorescence. Potency, µM (top dose mostly 36.5 µM), for inactives: top-dose activity change, negative = inhibition, hits mostly inhibitors. 310,000 tested, 0.63% active. AID 720579; calls by dose curve; tested in A549 cells; also: potency is read from the fitted curve at half-maximal effect; nearly all actives have a fitted effect of over 35% in size
HCMV inh: inhibitors of human cytomegalovirus; HFF cells, HCMV-luciferase reporter, 72 h; stronger effect = lower value; activity change, negative = inhibition, % at 57.5 µM; 410,000 tested, 4.5% active; AID 1259415; in the data active = activity change below about -60%; inconclusive = no clear call, values can overlap the other calls; inactive = above about -39%
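HFF cells seeded 16 h at 37C, treated with compounds, infected with luciferase-reporter HCMV at MOI 1 PFU/cell; luciferase read at 72 h post infection, normalized to buffer-only and Salinomycin controls.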
FMDV antiviral: foot and mouth disease virus antiviral activity. FMDV antiviral cell-based qHTS. Potency, µM (series often up to 57.9 µM), inactives show top-dose activity change, negative = inhibition, hits mostly inhibitors. 410,000 tested, 1.2% active. AID 1159524; calls by dose curve; tested in HEK293T cells; also: read-out not given here; potency is read from the fitted curve at half-maximal effect; nearly all actives have a fitted effect of over 45% in size
VACV Venus inh: vaccinia inhibition (Venus reporter). Vaccinia virus Venus reporter expression, fluorescence. Potency, µM (highest dose often 36.5 µM), inactives show at the highest dose activity change, negative = inhibition, usual class: inhibitors. 330,000 tested, 0.46% active. AID 720580; calls by dose curve; tested in A549 cells; also: potency is read from the fitted curve at half-maximal effect; nearly all actives have a fitted effect of over 30% in size
* hit, by the source's call; i = inactive; ? = inconclusive; . = no result given; ! = repeats disagree; [ ] = dose if it differs, or a comment. % is scaled to controls: 0 for no effect and ±100 for the full control effect.

SMILES | LASV entry inh | Marburg entry inh | VACV mCherry inh | HCMV inh | FMDV antiviral | VACV Venus inh
COC(=O)N1C(/C=C/c2ccc3c(c2)OCO3)=Cc2ccccc2C1CC(C)=O (stereo not given) | . | -12%[14.2 µM] | . | . | . | .
O=C(COc1ccc(C(=O)c2ccc(F)cc2)cc1)NCc1ccc(F)cc1 | ? | -24% | ? | -78* | -28% | -26%
Cc1ccc(N2CCN(C(C(=O)Nc3c(C)cccc3C)c3ccccc3OC(F)(F)F)CC2)cc1 (stereo not given) | . | . | ? | -16 | -17% | -20%
CC(C)(C)OC(=O)N1CCC(c2c(C(=O)N3CCCCC3)cnn2-c2ccc(Cl)cc2)CC1 | ? | . | -12% | 3 | -4% | -17%
Cc1ccc(-n2cccn2)c(CN2CCCC(C(=O)c3ccc4c(c3)OCO4)C2)c1 (stereo not given) | ? | 10µM* | i | -73* | -23% | -17%
COc1cccc(/C=N/NC(=O)c2c(C)nc3ccc(Br)cn23)c1O | 5.2µM* | 1.8µM* | . | . | -22% | .
FC(F)(F)c1cccc(-c2nc3c(NCCc4ccccn4)nccc3[nH]2)c1 | . | . | . | -3 | . | .
CCN=c1scc(-c2cccs2)n1/N=C/c1cc(OC)ccc1O | ? | ? | -2% | -95* | -52% | -14%
COc1cc(-c2cc(N)n(S(=O)(=O)c3ccc(F)cc3)n2)cc(OC)c1OC | . | . | -29% | -6 | ? | ?
Fc1ccc(-n2nnc(-c3cccnc3)n2)cc1 | . | . | i | 49 | 72% | -7%
CC[C@H](C)[C@H]1O[C@]2(C=C[C@@H]1C)C[C@@H]1C[C@@H](C/C=C(\C)[C@@H](O[C@H]3C[C@H](OC)[C@@H](O[C@H]4C[C@H](OC)[C@@H](O)[C@H](C)O4)[C@H](C)O3)[C@@H](C)/C=C/C=C3\CO[C@@H]4[C@H](O)C(C)=C[C@@H](C(=O)O1)[C@]34O)O2 | . | . | -21% | . | 0% | -14%
Cc1cccc(Cn2c(=O)n(CCc3ccccc3)c(=O)c3sc4ccccc4c32)c1 | 25%[46.1 µM] | -4%[46.1 µM] | -1% | -95* | 1% | 3%
O=C(Cn1nnc(N2CCCCC2)n1)NN=Cc1ccccc1O | . | . | . | -2 | . | .
COc1ccc(-c2sc(N)nc2-c2ccccc2)cc1 | . | . | 0% | . | . | -26%
COc1ccc(C(=O)CCN2CCCCCC2)cc1 | -24% | -4% | . | 14 | -19% | .
COC(=O)c1ccc(Cn2c(SCc3ccccc3)nc3ccncc32)cc1 | . | -10%[46.1 µM] | -6% | 22 | -3% | -11%
C[C@]12N[C@H](Cc3ccccc31)c1ccccc12 | 7% | 14µM*! | -17% | ? | ? | -9%
CC(C)(c1ccccc1)c1ccc(OCCn2cnc3ccccc3c2=O)cc1 | 0% | -7% | -14% | 45 | ? | -9%
COc1ccc(NC(=O)C2CCN(S(=O)(=O)c3ccc4c(c3)CCCC(=O)N4)CC2)c(OC)c1 | -19%[46.1 µM] | . | -10% | 1 | -22% | -5%
CN1N=C(C(C)(C)C)CC1=O | -6% | 22µM* | -2% | ? | -9% | 2%
Cc1ncsc1CCC(=O)N1CCCC(c2nc(-c3ccncc3)ncc2-c2ccccc2)C1 (stereo not given) | . | . | -25% | . | ? | -14%
Cc1cc(C)n(-c2nc(C)c(C)c(=O)n2CC(=O)Nc2ccc([N+](=O)[O-])cc2)n1 | -23%[46.1 µM] | . | -9%[7.34 µM] | 65 | -11% | -6%[7.34 µM]
COC(=O)c1ccc(-c2nc3ccccc3[nH]2)cc1 | 7.3µM* | 1.8µM* | -26% | 58 | -79% | -24%
COc1ccc(C(NC(=O)c2ccc(-c3ccccc3)cc2)c2ccccc2)cc1 (stereo not given) | ? | -16% | -13% | -66* | 2% | -2%
CCCOc1ccc(CN(C(=O)c2nc(SC(C)C)ncc2Cl)C2CCS(=O)(=O)C2)cc1 (stereo not given) | ? | -34%[46.1 µM] | -13% | -63* | -27% | -2%
SMILES | LASV entry inh | Marburg entry inh | VACV mCherry inh | HCMV inh | FMDV antiviral | VACV Venus inh
CCC(Sc1nnc2c3ccccc3n(CC)c2n1)C(=O)Nc1ccc(NC(C)=O)cc1 (stereo not given) | -18%[46.1 µM] | 3.5µM* | i[7.34 µM] | -37 | -15% | -6%[7.34 µM]
C=CCN(CC=C)C(=O)c1ccc2nc(Cc3ccc(OC)c(OC)c3)oc2c1 | ? | ? | i | -62* | -20% | -13%
N#Cc1ccc2c(=O)n(-c3ccccc3)sc2c1 | . | . | -26% | 45 | 38% | -24%
CC(=O)Nc1ccc(NC(=O)c2ccc3c(c2)N(Cc2cccc(Cl)c2)C(=O)c2ccccc2S3=O)cc1 (stereo not given) | ? | . | -12% | -95* | -22% | -10%
CCOC(=O)c1ccc(NC(=O)c2c(NCc3cccs3)sc3c2CCCCC3)cc1 | ? | . | -5% | -32 | 6% | 7%
COc1ccccc1CNC(=O)CCn1c(=O)c2cccn2c2cccnc21 | 10%[46.1 µM] | . | -2% | -18 | 14% | 0%
CC(NC(=S)Nc1ccc(OC(F)F)c(Cl)c1)C(C)(C)C (stereo not given) | ? | ? | -24% | ? | -3% | ?
Cn1cccc1C(=O)OCC(=O)NCc1ccc2c(c1)OCO2 | . | . | . | -5 | 35% | .
CCCCCCC(C)(C)c1ccc([C@@H]2C[C@H](O)CC[C@H]2CCCO)c(O)c1 | ? | 13µM* | ? | 28 | ? | ?
CCCc1nc(N2CCCC2)c(C#N)c2c1CCCC2 | 8% | -3% | . | -12 | 1% | .
COc1ccccc1-c1ccnc(-n2ncc(C(=O)NCCc3cccnc3)c2C)n1 | . | . | -12% | . | 0% | 4%
Cc1ccc(C(=O)O/N=C(\N)c2ccccn2)cc1C | ? | 0.71µM* | 1% | ? | -98% | -6%
CCN1C(=O)C(CC(=O)Nc2ccc(Br)cc2)N(CCCc2ccccc2)C1=S (stereo not given) | 13µM* | ? | . | ? | ? | ?
O=C(c1ccc(Cl)c(S(=O)(=O)N2CCCC2)c1)N1CCN(c2ccccc2)CC1 | ? | ? | -19% | ? | 0% | -14%
Cc1cc(C2=CC(=O)C[C@H](c3ccc(F)cc3)C2)ccc1F | . | . | -19% | -62* | -3% | -17%
COc1ccc(C)cc1NC(=O)C1COc2ccccc2O1 (stereo not given) | 0%[46.1 µM] | ? | -13% | -12 | 31% | -12%
Cn1c(=NC(=O)CS(=O)(=O)c2ccccc2)sc2cc([N+](=O)[O-])ccc21 | -2% | 6%[46.1 µM] | -4% | -87* | -12% | -11%
CN(C)c1ccc(C(=C2c3ccccc3-c3ccccc32)c2ccc(N(C)C)cc2)cc1 | . | . | 41% | . | . | 5%
COc1ccc(NS(=O)(=O)c2cc(NC(=O)[C@@H](NC(=O)c3ccccc3)C(C)C)ccc2C)cc1 | ? | ? | -16% | -87* | 59% | -29%
COc1ccccc1NC(C)C(=O)c1c(C)[nH]c2ccccc12 (stereo not given) | . | . | -5% | . | . | -26%
COc1ccc(N2CCN(c3oc(COc4ccccc4)nc3C#N)CC2)cc1 | ? | -9% | -22% | -18 | -4% | -15%
